# Reference: PubChem BioAssay (Tox21)
# Several values for one entry are separate records, joined by “and”; a condition that tells them apart may be missing. Equal values may be shown once. Records with an inconclusive call do not appear. Activity calls are given as the source filed them. The call rests on the fitted dose curve; in most records, active means well fitted curve in the direction sought with a large enough effect in the repeat runs; inconclusive means weak or mixed curves; inactive means no such curve, though single readings can be large; an effect the other way counts as inactive or inconclusive.
# Experiment: qHTS assay to identify small molecule agonists of the sonic hedgehog signaling (Shh) pathway - cell viability counter screen (AID 1259366); further: nearly all actives have a fitted effect of over 50% in size
# Conditions: NIH/3T3 Gli1-Luc viability, CellTiter-Fluor, 24 h; series mostly up to 92.4 µM; viability change, negative = cytotoxic: at the top concentration
# Summary of the method: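 Cytotoxicity counter screen: CellTiter-Fluor reagent added after 23 h compound exposure, then 1 h at 37C and fluorescence read. Cells were 3T3 Gli1-Luc, seeded 2,000 per well and dosed 4 h post-plating.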
# On the % scale 0 is the no-effect control and ±100 the full control effect; potency means the concentration at half of the fitted maximal effect.
SMILES,"viability change, negative = cytotoxic",Potency
Nc1cc(Cl)ccc1Cl,3.37% (inactive),
O=c1[nH]c(Cl)c(Cl)cc1Cl,-2.9% (inactive),
CCCCCCCCCCCCCCn1cc[n+](C)c1,,17.3 µM (active) and 24.1 µM (active)
CSC(=O)c1c(C(F)F)nc(C(F)(F)F)c(C(=O)SC)c1CC(C)C,-2.55% (inactive),
Cc1ccc(C)c2ccccc12,0.018% (inactive),
CC(Cc1ccccc1)N(C)Cc1ccco1 (stereo unspecified),6.34% [at 42.5 µM] (inactive),
O=C(CCCCl)c1ccc(F)cc1,1.51% [at 42.5 µM] (inactive),
O=C(NC(=O)c1ccccc1Cl)Nc1ccc(OC(F)(F)F)cc1,2.84% (inactive),
Oc1cccc(Cl)c1Cl,-4.89% (inactive),
CCCCC/C=C\C/C=C\C/C=C\C/C=C\CCCC(=O)NCC(=O)O,11.4% [at 42.5 µM] (inactive),
CNC(C)(C)Cc1ccccc1,-3.24% [at 42.5 µM] (inactive),
O=[N+]([O-])[O-].[Tl+],-9.96% (inactive),
C[C@@H]1CC2=CC(=O)CC[C@@H]2[C@H]2CC[C@@]3(C)[C@@H](CC[C@]3(C)O)[C@@H]21,3.37% [at 42.5 µM] (inactive),
COP(=S)(OC)Oc1nc(Cl)c(Cl)cc1Cl,3.1% (inactive),
CC(C)Br,2.1% (inactive),
[O-][Cl+3]([O-])([O-])O,14.4% (inactive),
CSSC,1.15% (inactive),
CSC1=N[C@@](C)(c2ccccc2)C(=O)N1Nc1ccccc1,2.18% (inactive),
N#CCCl,-2.52% (inactive),
CCCC[N+]1(C)CCCC1 (tested in a mixture with another compound),1.7% (inactive),
Cc1ccc([N+](=O)[O-])[c]2c1[O][Hg]2,,2.66 µM (active)
CCC[CH2][Sn]([CH2]CCC)([O]C(C)=O)[O]C(C)=O,,6.17 µM (active)
CC#C[C@]1(O)CC[C@H]2[C@@H]3C[C@H](C)C4=CC(=O)CC[C@]4(C)[C@H]3CC[C@@]21C,-1.79% [at 42.5 µM] (inactive),
CC1CCCC1,-2.64% (inactive),
O=C(NC(=O)c1c(F)cccc1F)Nc1ccc(Oc2ccc(C(F)(F)F)cc2Cl)cc1F,14.1% (inactive),
CCCCC(CC)COC(=O)OOC(C)(C)C (stereo unspecified),12.1% (inactive),
CC1CN1 (stereo unspecified),2.37% (inactive),
O=S(=O)(NS(=O)(=O)C(F)(F)F)C(F)(F)F,-6.97% (inactive),

# Experiment: qHTS assay to identify small molecule antagonists of the sonic hedgehog signaling (Shh) pathway - cell viability counter screen (AID 1259367); further: nearly all actives have a fitted effect of over 55% in size
# Conditions: NIH/3T3 Gli1-Luc viability, CellTiter-Fluor, 24 h; series mostly up to 92.4 µM; viability change, negative = cytotoxic: at the top concentration
# Summary of the method: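 CellTiter-Fluor signal in conditioned medium-stimulated 3T3 Gli1-Luc cells, 23 hr compound exposure, 37C.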
SMILES,"viability change, negative = cytotoxic",Potency
Nc1cc(Cl)ccc1Cl,-6.09% (inactive),
O=c1[nH]c(Cl)c(Cl)cc1Cl,14.7% (inactive),
CCCCCCCCCCCCCCn1cc[n+](C)c1,,19.4 µM (active) and 27 µM (active)
CSC(=O)c1c(C(F)F)nc(C(F)(F)F)c(C(=O)SC)c1CC(C)C,0.919% (inactive),
Cc1ccc(C)c2ccccc12,0.474% (inactive),
CC(Cc1ccccc1)N(C)Cc1ccco1 (stereo unspecified),6.18% [at 42.5 µM] (inactive),
O=C(CCCCl)c1ccc(F)cc1,-0.201% [at 42.5 µM] (inactive),
O=C(NC(=O)c1ccccc1Cl)Nc1ccc(OC(F)(F)F)cc1,-2.49% (inactive),
Oc1cccc(Cl)c1Cl,1.58% (inactive),
CCCCC/C=C\C/C=C\C/C=C\C/C=C\CCCC(=O)NCC(=O)O,0.799% [at 42.5 µM] (inactive),
O=C(N[C@H]1N=C(c2ccccc2F)c2cccc3c2N(CC3)C1=O)c1cc2ccccc2[nH]1,-14.4% [at 42.5 µM] (inactive),
CNC(C)(C)Cc1ccccc1,5.4% [at 42.5 µM] (inactive),
O=[N+]([O-])[O-].[Tl+],-18.4% (inactive),
ClC(Cl)C(Cl)(Cl)Cl,2.67% (inactive),
C[C@@H]1CC2=CC(=O)CC[C@@H]2[C@H]2CC[C@@]3(C)[C@@H](CC[C@]3(C)O)[C@@H]21,0.436% [at 42.5 µM] (inactive),
Brc1ccc(Oc2ccc(Br)cc2Br)c(Br)c1,-0.0122% (inactive),
CC(=O)[O-].CC(=O)[O-].CC(=O)[O-].[Sb+3],4.31% [at 3.27 µM] (inactive),

SMILES,"viability change, negative = cytotoxic",Potency
COP(=S)(OC)Oc1nc(Cl)c(Cl)cc1Cl,8.26% (inactive),
CC(C)Br,2.03% (inactive),
[O-][Cl+3]([O-])([O-])O,8.06% (inactive),
CC(C)[C@@H](Nc1ccc(C(F)(F)F)cc1Cl)C(=O)OC(C#N)c1cccc(Oc2ccccc2)c1 (stereo partly specified),11.2% (inactive),
CSSC,-12% (inactive),
CSC1=N[C@@](C)(c2ccccc2)C(=O)N1Nc1ccccc1,2.03% (inactive),
N#CCCl,4.33% (inactive),
CCCC[N+]1(C)CCCC1 (tested in a mixture with another compound),-18.5% (inactive),
Cc1ccc([N+](=O)[O-])[c]2c1[O][Hg]2,,3.35 µM (active)
COC(=O)/C=C(\C)OP(=O)(OC)OC,1.39% (inactive),
CCC[CH2][Sn]([CH2]CCC)([O]C(C)=O)[O]C(C)=O,,27.6 µM (active)
CC#C[C@]1(O)CC[C@H]2[C@@H]3C[C@H](C)C4=CC(=O)CC[C@]4(C)[C@H]3CC[C@@]21C,0.0828% [at 42.5 µM] (inactive),
CC1CCCC1,0.0351% (inactive),
CCCCn1cc[n+](C)c1.[Cl][Fe-]([Cl])([Cl])[Cl],7.12% (inactive),
CCC(C)Nc1c([N+](=O)[O-])cc(C(C)(C)C)cc1[N+](=O)[O-] (stereo unspecified),1.76% (inactive),
O=C(NC(=O)c1c(F)cccc1F)Nc1ccc(Oc2ccc(C(F)(F)F)cc2Cl)cc1F,1.91% (inactive),
